Screens as filed in PubChem BioAssay.
A selection: hits, their analogues and other compounds. The true share with any hit is near 2.4%.
Cruzain Triton: qHTS Assay for Promiscuous and Specific Inhibitors of Cruzain (with detergent); purified cruzain, Z-FR-AMC fluorescence, 0.01% Triton; Potency, µM, for the others: max response, negative = inhibition, most hits filed as inhibitors; 0.43% of 200,000 active; AID 1478, 2009;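 further: plate controls were neutral wells for no effect and buffer without enzyme for full effect; nearly all actives have a fitted effect of over 40% in size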
Target sequence (P25779 123-467 limits assumed): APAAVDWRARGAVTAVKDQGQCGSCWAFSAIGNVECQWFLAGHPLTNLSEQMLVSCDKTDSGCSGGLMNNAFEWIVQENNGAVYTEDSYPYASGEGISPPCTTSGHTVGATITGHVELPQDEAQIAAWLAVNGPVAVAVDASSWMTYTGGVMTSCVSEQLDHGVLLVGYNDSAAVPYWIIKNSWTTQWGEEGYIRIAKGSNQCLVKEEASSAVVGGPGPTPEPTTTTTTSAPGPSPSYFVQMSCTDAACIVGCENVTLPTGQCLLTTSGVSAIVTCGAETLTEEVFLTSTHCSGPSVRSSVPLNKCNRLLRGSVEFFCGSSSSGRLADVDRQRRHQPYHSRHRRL
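Cysteine protease activity tested under reducing, mildly acidic conditions (100 mM sodium acetate pH 5.5, 5 mM DTT) plus 0.01% Triton X-100. Cruzain 1.5 nM; substrate Z-FR-AMC 2 uM; 15 min compound preincubation at room temperature.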
Cruzain inh noDet: qHTS Assay for Promiscuous and Specific Inhibitors of Cruzain (without detergent); purified cruzain, Z-FR-AMC fluorescence, no detergent; Potency, µM, inactives show max response, negative = inhibition, usual class: inhibitors; 2.3% of 200,000 active;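 further: plate controls were enzyme without inhibitor for no effect and buffer without enzyme for full effect; nearly all actives have a fitted effect of over 40% in size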
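Purified cruzain at 1.5 nM, pre-incubated 15 min with compound at room temperature in 100 mM sodium acetate pH 5.5, 5 mM DTT, 0.00005% Triton X-100. Reaction started with 2 uM Z-FR-AMC; AMC fluorescence increase over 60 s gives rate.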
An asterisk follows results filed as active; ? = inconclusive. The call rests on the fitted dose curve; in most records, active means well fitted curve in the direction sought with a large enough effect; inconclusive means small, poorly fitted or top-dose-only effect, or another doubt; inactive means no such curve, though single readings can be large; an effect the other way counts as inactive or inconclusive. Potency means the concentration at half of the fitted maximal effect.

SMILES	Cruzain Triton	Cruzain inh noDet
CCOC(=O)c1c(S(=O)(=O)NCC(=O)Nc2cccc(SC)c2)c(C)n(C)c1C	2%	13%
N#C/C(=C\c1ccc(OCc2ccc(Cl)cc2Cl)cc1)c1nc2ccccc2[nH]1	2%	-11%
CCc1nn(-c2cc(Oc3ccccc3)nc(-c3ccccc3)n2)c(N)c1C#N	-6%	3.2µM*
Cc1ccc(SCC(=O)Nc2cccc(-c3nc4cc(Cl)ccc4o3)c2C)cc1	-2%	-3%
CC(NC(=O)c1ccccc1)C(=O)OCC(=O)N1c2ccccc2Sc2ccccc21 (stereo not given)	?	-5%
O=C(Nc1ccc(Cl)c(C(F)(F)F)c1)C(Cc1ccccc1)NS(=O)(=O)c1ccc(Br)s1 (stereo not given)	0%	4µM*
O=C(COc1ccccc1F)Nc1ccc2nc(SCC(=O)N3CCOCC3)sc2c1	-13%	?
Cc1ccc(CN2CCSc3ccc(C(=O)Nc4ccc(F)cc4F)cc32)cc1	-11%	?
CS(=O)(=O)Nc1cccc(-c2nc(NCc3ccccc3)c3ccccc3n2)c1	-9%	1%
Cc1cc(C)c(-c2cc(NC(=O)CSc3nncn3C)n(-c3ccccc3)n2)cc1C	-3%	?
COc1cccc(N2CC(C(=O)Nc3nnc(SCC(=O)c4ccccc4)s3)CC2=O)c1 (stereo not given)	-4%	-26%
CCC(Cc1ccccc1)NC(=O)CN1C(=O)COc2ccc(S(=O)(=O)N3CCCCCC3)cc21 (stereo not given)	5%	0%
COc1ccc(C(=N/O)/C(=N/O)c2ccc(OC)cc2)cc1	-3%	-5%
O=C(Cn1c(=O)n(Cc2nc(-c3ccccc3)no2)c(=O)c2cc3c(cc21)OCO3)Nc1ccc(Cl)cc1	-4%	10µM*
COC(=O)c1ccccc1NC(=O)NCc1ccc2c(c1)OCO2	1%	-9%
CSc1ccc(/C=C/C(=O)c2ccc(NC(C)=O)cc2)cc1	-14%	?
OC[C@@H]1[C@@H](c2ccc(Cl)cc2)C(c2cccc(Cl)c2)=NN1c1ccccc1	2%	25µM*
CCc1ccc(OCC(=O)NC(=S)Nc2ccc(C)cc2C)c(Br)c1	6%	13µM*
COc1ccc(/C=C2\N=C(SC)SC2=O)cc1OC	-5%	-6%
CCN(CC)C(=O)CSc1nnc(CCN)o1	4%	-10%
CCCn1c(=N)c(C(=O)NCC2CCCO2)cc2c(=O)n3cccc(C)c3nc21 (stereo not given)	32µM*	?
Cc1ccc(NC(=O)CC2S/C(=N/N=C/c3c[nH]c4ccccc34)NC2=O)cc1 (stereo not given)	-15%	20µM*
COc1cc(OC)cc(-c2nc3n(n2)C(c2ccccc2F)C(C(=O)Nc2cccnc2)=C(C)N3)c1 (stereo not given)	-9%	?
COc1ccc(Nc2nc(N)c3cc(OC)c(OC)cc3n2)cc1	9%	1%
O=C(Nc1nc2c(F)cc(F)cc2s1)c1ccc(S(=O)(=O)N2CCc3ccccc32)cc1	-1%	-17%
SMILES	Cruzain Triton	Cruzain inh noDet
O=C(COC(=O)CNC(=O)c1ccccc1F)NCCC1=CCCCC1	14µM*	10µM*
COc1ccc(-c2nc(-c3ccc(Br)o3)no2)cc1	6%	-21%
O=C(N/N=C/c1ccc(-c2cccc(C(F)(F)F)c2)o1)c1ccccc1O	-6%	10µM*
Cc1ccc(Cc2cnc(NC(=O)c3ccco3)s2)cc1	-1%	-9%
Cc1cc(OCC(=O)Nc2ccc(N3CCN(C(=O)c4ccco4)CC3)cc2)cc(C)c1Cl	0%	1%
Cc1nn(-c2nc3ccccc3s2)c(N)c1-c1ccccc1	-1%	?
COc1cccc(Cn2c(=O)n(Cc3ccco3)c(=O)c3oc4ccccc4c32)c1	-2%	-1%
c1ccc(C2c3c(ccc4ccccc34)Oc3ncn4nc(-c5ccco5)nc4c32)cc1 (stereo not given)	-6%	3.2µM*
CCOC(=O)c1c(C)[nH]c(C(=O)COC(=O)CCC2CCCC2)c1C	8%	16µM*
CC1=C(C(=O)Nc2ccc(Cl)cc2)C(C(C)C)n2nc(SCc3ccc(Cl)cc3)nc2N1 (stereo not given)	-2%	-7%
CCOC(=O)C1=C(c2ccccc2)N=c2s/c(=C\c3ccco3)c(=O)n2C1c1cccs1 (stereo not given)	-1%	?
O=C(NNC(=O)c1cccs1)c1ccc(Br)o1	-19%	-15%
COc1cc(C2CC(=O)Oc3ccc(O)cc32)cc(OC)c1OC (stereo not given)	3%	3%
COc1ccccc1NS(=O)(=O)c1ccc(N/N=C(\C)C(C)C)c([N+](=O)[O-])c1	-5%	-2%
COc1cc(NC(=O)c2nnn(CC(=O)Nc3cc(C)ccc3C)c2N)cc(OC)c1	-1%	3%
N#Cc1c(-c2ccccc2)cc(-c2ccccc2)nc1SCc1nnc(-c2ccccc2)o1	-1%	5µM*
COc1ccc(CNC(=O)Cn2nc(C)n3cccc3c2=O)cc1	-7%	25µM*
